Shown is part of a subset that was picked to be rich in hits.
DT40 TDP1 CPT – DT40-hTDP1 cell growth loss with CPT; 12% of 420,000 active; chicken DT40 Tdp1-/-;hTDP1 cells + 20 nM CPT, ATP luminescence, 48 h; AID 686979; Potency, µM (highest dose often 46.2 µM), for the others: top-dose activity change, negative = growth inhibition, usual class: inhibitors; also: potency is read from the fitted curve at half-maximal effect; nearly all actives have a fitted effect of over 55% in size
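Cell growth measured by CellTiter-Glo luminescence after a minimum 48 h, 37 C compound exposure with 20 nM CPT in Tdp1-knockout DT40 cells stably expressing hTDP1, seeded 400/well; qHTS titration format.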
IL1B secr inh – inhibitors of inflammasome signaling (IL-1 beta secretion). THP-1 LPS/ATP IL-1B secretion, AlphaLISA, 16 h; stronger effect = lower value. 4.7% of 360,000 active. activity change, % at 57.5 µM; in the data active = activity change below about -50%; inconclusive = mostly about -30% to -49%
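THP-1 cells pretreated 1 hr with compounds (up to 57.5 uM final), then stimulated with LPS (250 ng/mL final) plus ATP (1.25 mM final); secreted IL-1B measured by AlphaLISA after 16 hr, decreased signal indicating inhibition.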
DT40 TDP1 no CPT – qHTS for Inhibitors of human tyrosyl-DNA phosphodiesterase 1 (TDP1): qHTS in cells in absence of CPT | DT40 Tdp1-/- hTDP1 cells, no CPT, ATP luminescence, 48 h | Potency, µM (highest dose often 46.2 µM), for inactives: top-dose activity change, negative = growth inhibition, hits mostly inhibitors | 15% of 420,000 active; also: potency is read from the fitted curve at half-maximal effect; nearly all actives have a fitted effect of over 55% in size
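Camptothecin absent (DMSO only). Human TDP1-complemented DT40 knockout cells, 400 cells/well, 37 °C for minimum 48 hr; ATP measured via CellTiter-Glo, 30 min dark incubation, luminescence.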
HT1080-NT tox – kills 2HG-producing HT-1080-NT fibrosarcoma cells. HT-1080-NT fibrosarcoma viability, CellTiter-Glo ATP luminescence, 48 h. 1.6% of 360,000 active. AID 686970. Potency, µM (doses to about 46.1 µM), without a hit: at the top dose activity, negative = less viability, hits mostly cytotoxic;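 also: NT is the 2HG producing partner of a matched IDH1 knockdown line; potency is read from the fitted curve at half-maximal effect; 0% = DMSO-treated cells and -100% = media-only wells without cells; nearly all actives have a fitted effect of over 55% in size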
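Compounds were tested in concentration-response format on HT-1080-NT cells for 48 hours at 37 degrees C. Cell viability came from CellTiter-Glo luminescence; curves were classified by r2, response magnitude and activity.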
12-LOX inh – inhibitors of human 12S-lipoxygenase ALOX12 | P18054 | purified 12hLO, xylenol orange hydroperoxide absorbance | Potency, µM (top dose mostly 108 µM), inactives show at the top dose activity change, negative = inhibition, hits mostly inhibitors | 1.1% of 580,000 active | AID 1671190; also: potency is read from the fitted curve at half-maximal effect
Target sequence (P18054 whole entry, looked up): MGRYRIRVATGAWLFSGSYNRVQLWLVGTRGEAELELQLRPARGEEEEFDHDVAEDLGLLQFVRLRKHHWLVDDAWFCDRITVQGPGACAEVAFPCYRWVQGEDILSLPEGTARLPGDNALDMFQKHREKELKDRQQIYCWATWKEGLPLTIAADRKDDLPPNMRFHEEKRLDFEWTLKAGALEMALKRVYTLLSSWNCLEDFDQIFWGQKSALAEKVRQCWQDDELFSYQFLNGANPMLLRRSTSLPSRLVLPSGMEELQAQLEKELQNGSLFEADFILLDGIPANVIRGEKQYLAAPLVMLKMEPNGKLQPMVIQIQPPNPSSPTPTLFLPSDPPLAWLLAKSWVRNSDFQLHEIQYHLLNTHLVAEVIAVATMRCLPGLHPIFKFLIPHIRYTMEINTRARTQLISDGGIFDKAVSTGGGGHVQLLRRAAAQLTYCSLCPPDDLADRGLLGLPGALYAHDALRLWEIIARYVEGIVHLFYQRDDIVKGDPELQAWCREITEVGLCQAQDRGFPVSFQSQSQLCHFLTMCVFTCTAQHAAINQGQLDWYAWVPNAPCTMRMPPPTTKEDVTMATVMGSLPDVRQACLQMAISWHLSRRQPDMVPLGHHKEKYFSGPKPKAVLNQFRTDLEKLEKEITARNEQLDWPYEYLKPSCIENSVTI
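Purified human 12hLO (150 nM final) in 25 mM Hepes, 0.01% Triton X-100, pH 7.0 was preincubated 15 min at room temperature with compound. Then 40 uM arachidonic acid was added, 30 min. Hydroperoxide was read by Fe-XO absorbance ratio 573/405 nm.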
HT1080 IDH1KD tx – kills HT-1080 cells with IDH1 knockdown | Potency, µM (doses to about 46.1 µM), for inactives: top-dose activity, negative = toxicity, usual class: cytotoxic | HT-1080 IDH1 knockdown viability, ATP luminescence, 48 h | 2% of 360,000 active | AID 686971;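 also: potency is read from the fitted curve at half-maximal effect; 0% = DMSO wells and -100% = cell-free medium wells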
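Using the IDH1-knockdown HT-1080 line run in the same batch and compound series as the NT line, viability after 48 h at 37 °C was determined by CellTiter-Glo luminescence and expressed as % activity.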
* hit, by the source's call; ? = inconclusive; . = no result shown; [ ] = remark or other dose. Unless noted, calls follow the shape of the dose curve; as a rule, active = well fitted curve in the direction sought with a large enough effect; inconclusive = small, poorly fitted or top-dose-only effect, or another doubt; inactive = no such curve, though single readings can be large; an effect the other way counts as inactive or inconclusive. Unless noted, % is scaled to controls: 0 for no effect and ±100 for the full control effect.

SMILES	DT40 TDP1 CPT	IL1B secr inh	DT40 TDP1 no CPT	HT1080-NT tox	12-LOX inh	HT1080 IDH1KD tx
CC(=O)c1cccc(NC(=O)c2cccc3c(-c4cnn(C)c4)coc23)c1	13µM*	-81.1*	20.6µM*	10.3%	1.0%	18.2%
CNC(=O)C(=O)NCC(c1ccc2c(c1)OCO2)N1CCOCC1 (configuration not stated)	1.5%	.	2.2%	.	-2.4%	.
CC1(C)CC(=O)c2sc(NC(=O)C(C)(C)C)nc2C1	?	-8.3	?	?	2.2%	12.3%
Cc1cc2c([nH]c3ccccc32)c(C)n1	19.0%	-15.6	-29.2%	-1.5%	?	-29.8%
CC1(C)C(=O)Nc2ccccc2N1C(=O)CSc1nc(-c2ccccc2)cs1	?	?	14.6µM*	-4.7%	?	-21.8%
CC(C)Cn1c(-c2ccc(S(=O)(=O)N3CCCC3)cc2)csc1=Nc1ccccc1	5.8µM*	.	3.26µM*	.	?	.
NC1CCCN(c2cc(N3CCCC3)ncn2)C1 (configuration not stated)	.	.	.	.	-5.0%	.
COc1cccc(N2CCN(C(=O)CN3CCSc4ccccc43)CC2)c1	.	.	.	.	-10.2%	.
OCCNCc1cc(Br)ccc1OCc1ccc(Cl)cc1Cl	18.4µM*	?	9.2µM*	23.1µM*	-20.3%	?
CN1[C@@H](CCC(=O)NCc2ccc(F)cc2)CNC(=O)[C@@H]2[C@H]1CCN2Cc1cccc(Cl)c1	.	.	.	.	0.3%	.
CC1CCN(CCCOc2ccc(Cl)cc2Br)CC1	?	5.6	?	?	?	23.1µM*
Cc1cc(C)c(N2C(=O)CC(Sc3ccccc3N)C2=O)c(C)c1 (configuration not stated)	16.4µM*	32.7	7.31µM*	?	-4.9%	?
O=C(NC(c1ccc(Cl)cc1)c1cnccn1)C1CCN(CCCc2ccccc2)CC1 (configuration not stated)	23.1µM*	?	?	?	.	?
CN(C)S(=O)(=O)c1cccc(NC(=O)c2cncc(Br)c2)c1	?	-9.3	?	6.5%	-18.6%	20.5%
Cc1cc(C(=O)N[C@@H]2CN(Cc3ccccc3)C[C@H]2CO)c(C)o1	.	.	.	.	-38.5%	.
CCN(CCCNC(=O)c1cc2c(=O)[nH]c3ccc(C)cc3c2s1)c1ccc(C)cc1	?	.	?	.	4.2%	.
CSCCC(NS(=O)(=O)c1ccc2c(c1)oc(=O)n2C)C(=O)N1CCN(c2cccc(Cl)c2)CC1 (configuration not stated)	?	.	20.6µM*	.	-11.2%	.
COCCN1CCN(C(=O)CC(c2ccccc2)c2ccc(Cl)cc2)CC1 (configuration not stated)	.	.	.	.	1.5%	.
CCn1c(C(=O)NCc2cc(Br)ccc2OC)cc2oc3ccccc3c21	23.1µM*	.	?	.	0.0%	.
COc1ccc(NC(=O)Cn2nc(Cc3ccncc3)c3ccccc3c2=O)cc1Cl	.	.	.	.	-19.0%	.
CCOCCCN(Cc1ccco1)C(=O)c1cc2c(=O)[nH]c3ccc(C)cc3c2s1	23.1µM*	-5.9	11.6µM*	-19.8%	9.3%	-23.5%
O=C(c1cc(C(F)(F)F)cc(C(F)(F)F)c1)N1CCC2(CCN(Cc3ccncc3)CC2)CC1	?	.	?	.	-12.1%[57.4 µM]	.
CCCNC(=O)N1CCC(N2CC3CC(C2)[C@H]2CCCC(=O)N2C3)CC1 (some centres not stated)	.	.	.	.	38.3%	.
COc1ccc(CN(C)C(=O)c2cc(-c3ccccc3)nc3ccc(C)cc23)c(OC)c1	5.8µM*	?	5.8µM*	?	10.9%	?
CC1=C(C(=O)N(C(C)C)C(C)C)CC(CC(=O)NCCCCc2ccccc2)C(=O)N1Cc1ccccc1 (configuration not stated)	?	0.0	23.1µM*	2.1%	1.3%	-11.3%
SMILES	DT40 TDP1 CPT	IL1B secr inh	DT40 TDP1 no CPT	HT1080-NT tox	12-LOX inh	HT1080 IDH1KD tx
COc1cc2ccccc2cc1C(=O)OCC(=O)Nc1ccc(Br)cc1	7.94µM*	.	?	.	.	.
O=S1(=O)CC(N2CCC(Cc3ccccc3)CC2)CN1Cc1ccc(F)cc1 (configuration not stated)	25.9µM*	-1.7	13µM*	-20.9%	?	?
C=CCNC(=S)NNC(=O)C(CC)CC(C)(C)O (configuration not stated)	.	.	.	.	19.1%	.
COc1cc(CCCN2CCNC[C@@H]2Cc2ccccc2)cc(OC)c1OC	-10.2%	-20.9	6.4%	3.6%	-7.1%	2.6%
Cn1nccc1C(=O)N1CCCC(C(=O)c2cccc3ccccc23)C1 (configuration not stated)	?	-14.4	23.1µM*	?	-6.9%	-9.6%
COc1ccc(-c2nnc(SCC(=O)c3ccc[nH]3)o2)cc1	-17.9%	20.1	-21.9%	-2.0%	23.0%	11.8%
Cc1cc(F)ccc1OC1CN([S+](=O)([O-])c2cccc(C(F)(F)F)c2)C1	.	.	.	.	3.2%	.
CC(C)Nc1nc(Nc2ccccc2Cl)c2sccc2n1	23.1µM*	-62.9*	23.1µM*	-25.2%	-21.6%	0.0%
COc1ccc(CN2CCN(C/C=C/c3ccccc3)CC2)c(OC)c1OC	.	.	.	.	0.562µM*	.
Cc1c(C(=O)NCCN(C)C)oc2c1-c1nn(Cc3ccccc3Cl)cc1CC2	?	.	?	.	-23.3%	.
COc1ccc(Cn2c(Oc3cccc(C)c3)nc3c2c(=O)n(C)c(=O)n3C)cc1	.	.	.	.	11.0%	.
O=Cc1ccccc1-c1cc(F)cc(F)c1	.	.	.	.	16.7%[12.5 µM]	.
CCc1noc(C)c1C(=O)NNC(=O)c1cc(OC)cc(OC)c1	0.2%	2.1	21.4%	-0.3%	-9.1%	1.7%
CN(C(=O)CNC(=O)c1ccc(Br)o1)C1CCCCC1	16.2%	-2.8	-3.6%	8.3%	494.2%	8.3%
Clc1ccccc1-c1csc(-c2ccccc2)n1	.	.	.	.	-12.8%	.
O=C(NNC(=O)c1cc(Cl)ccc1O)c1cccs1	?	29.0	18.4µM*	-28.5%	17.7%	?

Screening data: PubChem BioAssay, National Center for Advancing Translational Sciences (NCATS)
